Source: PubChem (National Center for Advancing Translational Sciences (NCATS))
A selection: hits, their analogues and other compounds. The true share with any hit is near 3%.
PMP22 txn – Cell-based coincidence reporter assay to measure PMP22 gene transcription in S16 Pmp22-F2sN cells - Primary screen; S16 Pmp22-F2sN Schwann cells, FLuc/NLuc coincidence luminescence, 24 h; 43,000 compounds, 2% hits; AID 1508649, 2021; Potency, µM (series often up to 57.5 µM), usual class: inhibitors; active means clear falling dose curves in both reporters; inconclusive means both reporters move, but less clearly or upward; inactive means either reporter flat; the % is the NLuc reporter signal
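Reporter cells (S16 Pmp22-F2sN, 500–1,000 per well) exposed to compounds for 24 h, 37C, 5% CO2; lysis with FLuc read after 10 min, then Stop&Glo and NLuc read after 10 min.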
S16 F2sN tox – Cell viability qHTS assay in S16 Pmp22-F2sN cells | 43,000 compounds, 0.48% hits | Potency, µM (doses to about 57.5 µM), usual class: cytotoxic | S16 Pmp22-F2sN Schwann cells viability, CellTiter-Glo, 24 h | AID 1508642, 2021; further: nearly all actives have a fitted effect of over 65% in size
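S16 Pmp22-F2sN Schwann cells (500-1,000/well) in phenol-red-free DMEM with 10% FBS received 23 nL compound by pin tool for 24 h at 37 °C. Viability was then read as CellTiter-Glo luminescence after 15 min at room temperature.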
SKOV3 invasion – Primary qHTS assay for Inhibitors of ovarian cancer metastasis using an organotypic tumor microenvironment (TME) model; Potency, µM (titrated, usually from 45.8 µM), actives largely listed as inhibitors; AID 1963576, 2024; SKOV3ip1-GFP adhesion/invasion on 3D omental model, fluorescence; 46,000 compounds, 0.1% hits; further: nearly all actives have a fitted effect of over 65% in size
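Adhesion/invasion was scored as fixed GFP-labeled SKOV3ip1 cell counts (488/509 nm), normalized to DMSO and tomatine controls. Cancer cells in serum-free medium, with four compound doses (0.36-46 umol/L), sat 2 hr at RT then 16 hr at 37 C on a 48 hr fibroblast/mesothelial/ECM culture.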
p53null 32C kill – qHTS Screen for Compounds that Selectively Target Cancer Cells with p53 Mutations: Cytotoxicity of p53 Null Cells at the Permissive Temperature. H1299-neo p53 null cells, ATP luminescence, 24 h, 32C. Potency, µM (highest dose often 46.1 µM), most hits filed as cytotoxic. 55,000 compounds, 0.62% hits. AID 903, 2007; further: nearly all actives have a fitted effect of over 55% in size
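Overnight 37C seeding (600 cells/well) of H1299-neo preceded a 24 hr, 32C exposure to compounds up to 46 uM. ATP levels, read by luminescence after 20 min at RT, indicated surviving cells.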
p53null 39C tox – qHTS Screen for Compounds that Selectively Target Cancer Cells with p53 Mutations: Cytotoxicity of p53 Null Cells at the Nonpermissive Temperature; H1299 p53-null (neo) cells, 39C, ATPlite viability, 24 h; Potency, µM (doses to about 46.1 µM), actives largely listed as cytotoxic; 55,000 compounds, 0.97% hits; further: nearly all actives have a fitted effect of over 50% in size
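ATP-luminescence viability readout (ATPlite, 20 min RT) after 24 hr compound treatment at 39C of H1299-neo or H1299-p53A138V cells; titration up to 46 uM; normalized to DMSO and 100 uM tamoxifen; Hill-fit AC50.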
mTORC1 inh – Acumen qHTS Assay for Inhibitors of the mTORC1 Signaling Pathway in MEF (Tsc2-/-, p53-/-) Cells: Sytravon | 44,000 compounds, 0.78% hits | Potency, µM (series often up to 38.3 µM), most hits filed as inhibitors | Tsc2-/- p53-/- MEF, phospho-rpS6 immunofluorescence/PI, 24 h | AID 493208, 2011; further: nearly all actives have a fitted effect of over 50% in size
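Compounds act on Tsc2-/-, p53-/- fibroblasts carrying an empty vector for 24 h before fixation and dual staining for phospho-S6 and DNA (propidium iodide). Values are percentages of cells above a rapamycin-defined pS6/PI threshold.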
NLuc saturating – Biochemical NLuc saturation counterscreen for small molecule modulators of PMP22 gene expression - Nano-Glo assay; Potency, µM (highest dose often 57.5 µM), most hits filed as inhibitors; shares compounds with PMP22 txn; Secreted NLuc enzyme (filtered S16 cell medium), Nano-Glo luminescence; 690 compounds, 4% hits
NLuc Km ctr – Biochemical coelenterazine-based NLuc counterscreen for small molecule modulators of PMP22 gene expression - Km assay. AID 1508639, 2021. 690 compounds, 5% hits. Potency, µM (titrated, usually from 57.5 µM), usual class: inhibitors. secreted NLuc enzyme, coelenterazine luminescence, Km conditions. shares compounds with PMP22 txn
FLuc ctr PMP22 – Biochemical FLuc counterscreen for small molecule modulators of PMP22 gene expression. shares compounds with PMP22 txn. purified P. pyralis FLuc, luminescence, 10 min. Potency, µM (top dose mostly 57.5 µM), usual class: inhibitors. 690 tested, under 10 active
Target sequence (P08659 whole entry, looked up): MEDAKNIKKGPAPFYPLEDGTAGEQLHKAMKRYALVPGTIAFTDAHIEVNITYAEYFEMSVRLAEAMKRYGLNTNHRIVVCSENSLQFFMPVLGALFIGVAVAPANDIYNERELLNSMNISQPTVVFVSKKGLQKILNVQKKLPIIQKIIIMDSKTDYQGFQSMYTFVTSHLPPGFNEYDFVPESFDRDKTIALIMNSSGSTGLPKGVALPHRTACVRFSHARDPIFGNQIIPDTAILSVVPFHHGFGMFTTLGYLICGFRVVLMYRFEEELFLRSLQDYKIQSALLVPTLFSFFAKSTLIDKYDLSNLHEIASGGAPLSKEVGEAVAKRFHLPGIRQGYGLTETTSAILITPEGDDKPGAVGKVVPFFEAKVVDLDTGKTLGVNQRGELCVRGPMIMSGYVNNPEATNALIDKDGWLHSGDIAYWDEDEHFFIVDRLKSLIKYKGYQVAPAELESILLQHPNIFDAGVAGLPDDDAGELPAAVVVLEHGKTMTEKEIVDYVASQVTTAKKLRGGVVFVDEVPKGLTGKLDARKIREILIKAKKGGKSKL
S16 F2sN tox cnf – Cell viability qHTS assay in S16 Pmp22-F2sN cells - Confirmatory screen. shares compounds with PMP22 txn. S16 Schwann cells viability, CellTiter-Glo ATP luminescence, 24 h. Potency, µM (doses to about 57.5 µM), usual class: cytotoxic. 690 compounds, 7% hits
PMP22 txn cnf – Cell-based coincidence reporter assay to measure PMP22 gene transcription in S16 Pmp22-F2sN cells - Confirmatory screen | S16 Schwann cells Pmp22-F2sN, dual luciferase, 24 h | Potency, µM (series often up to 57.5 µM), usual class: inhibitors | shares compounds with PMP22 txn | 690 compounds, 22% hits; active means clear falling dose curves in both reporters; inconclusive means both reporters move, but less clearly or upward; inactive means either reporter flat; the % is the FLuc reporter signal
A number is an active result; - = inactive; ? = inconclusive; . = no result given. Unless noted, the call rests on the fitted dose curve; in most records, active means well fitted curve in the direction sought with a large enough effect; inconclusive means small, poorly fitted or top-dose-only effect, or another doubt; inactive means no such curve, though single readings can be large; an effect the other way counts as inactive or inconclusive.

SMILES	PMP22 txn	S16 F2sN tox	SKOV3 invasion	p53null 32C kill	p53null 39C tox	mTORC1 inh	NLuc saturating	NLuc Km ctr	FLuc ctr PMP22	S16 F2sN tox cnf	PMP22 txn cnf
CCOC(=O)C1CCN(C(=O)C2CCN(c3nnc(C)c4c(C)n(-c5ccccc5)nc34)CC2)CC1	14µM	-	-	-	-	-	-	-	-	-	-
CCCCCN(CCC12CC3CC(CC(C3)C1)C2)C(=O)NCCCc1ccncc1	.	.	-	.	.	.	.	.	.	.	.
Cc1c(/C=C(\C#N)C(=O)Nc2cccc(Cl)c2)c2ccccc2n1Cc1ccccc1Cl	?	-	-	-	-	-	-	-	-	-	-
O=C(C=Cc1ccc(CN(CCO)CCc2c[nH]c3ccccc23)cc1)NO	.	.	-	.	.	.	.	.	.	.	.
COc1ccc(CNc2ncnc3c2cnn3-c2ccc(C)c(C)c2)cc1	?	-	-	-	-	-	.	.	.	.	.
CCOCCc1nn2c(=O)cc(COC(=O)c3ccccc3NC(=O)c3ccccc3F)nc2s1	?	-	-	-	-	-	-	-	-	-	-
O=C(CC12CC3CC(CC(C3)C1)C2)Nc1cccc2nc(NCCNCCO)ccc12	.	.	-	.	.	.	.	.	.	.	.
Fc1ccc(F)c(Nc2c3c(nc4ccc(Cl)cc24)CCC3)c1	19µM	-	-	-	-	-	?	?	-	-	-
Cc1ccc(-n2ncc3c(NC(C)c4ccccc4)ncnc32)cc1 (stereo unspecified)	-	-	-	?	-	-	.	.	.	.	.
O=C(NCCC1=CCCCC1)c1ccc2c(c1)N(Cc1ccccc1)C(=O)c1ccccc1S2=O (stereo unspecified)	13µM	-	-	-	-	-	-	-	-	-	-
N#Cc1c(C(F)(F)F)cc(-c2cccs2)nc1SCC(=O)Nc1cccc(Cl)c1	-	-	-	-	-	-	.	.	.	.	.
Cc1ccc(-n2ncc3c(NC4CCCCC4)ncnc32)cc1C	-	-	-	-	-	-	.	.	.	.	.
COC(=O)C=CC(=O)OC	.	.	-	.	.	.	.	.	.	.	.
